KB-V1 MDR tox = qHTS assay for MDR1-selective chemotherapeutics: Primary screen using the drug-selected MDR subline cells KB-V1 | Potency, µM (highest dose often 46.1 µM), hits mostly cytotoxic | KB-V1 MDR cells viability, CellTiter-Glo, 72 h | 3.4% of 400,000 active | AID 1347076, 2019; also: % is scaled to controls: 0 for no effect and ±100 for the full control effect; nearly all actives have a fitted effect of over 60% in size
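Cytotoxicity toward P-gp-expressing KB-V1 cells was determined as loss of CellTiter-Glo luminescence after 72 h at 37 degrees C. Compounds were tested in quantitative HTS format across a concentration range, with curves fitted to normalized data.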
MCF10A rerep = A quantitative high throughput screen for small molecules that induce DNA re-replication in MCF 10a normal breast cells | MCF 10A DNA re-replication, Hoechst nuclear intensity, 48 h | Potency, µM (series often up to 46.1 µM), inactives show at the highest dose activity, positive = re-replication, most hits filed as activators | 2.9% of 350,000 active | AID 624296, 2012; also: % of control where 0% means no effect; nearly all actives have a fitted effect of over 50% in size
HT1080NT lethal = qHTS for induction of synthetic lethality in tumor cells producing 2HG: qHTS for the HT-1080-NT fibrosarcoma cell line; AID 686970, 2013; HT-1080-NT fibrosarcoma viability, CellTiter-Glo ATP luminescence, 48 h; Potency, µM (series often up to 46.1 µM), inactives show at the highest dose activity, negative = less viability, most hits filed as cytotoxic; 1.6% of 360,000 active;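 also: NT is the 2HG producing partner of a matched IDH1 knockdown line; 0% = DMSO-treated cells and -100% = media-only wells without cells; nearly all actives have a fitted effect of over 55% in size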
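Toxicity toward the 2HG-producing NT line was scored as %Activity, normalised to DMSO and no-cell wells, from CellTiter-Glo luminescence after 48 hours' treatment.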
SW480 rereplic = A quantitative high throughput screen for small molecules that induce DNA re-replication in SW480 colon adenocarcinoma cells; Potency, µM (series often up to 46.1 µM), for the others: top-dose re-replication activation, most hits filed as activators; AID 624297, 2012; 1.8% of 340,000 active; SW480 DNA re-replication, Hoechst DNA content imaging, 48 h; also: % of control where 0% means no effect; nearly all actives have a fitted effect of over 55% in size
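DNA re-replication was detected as more nuclei of elevated Hoechst intensity after 48 hr exposure to compound (23 nL pinned per well of 250 cells).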
HT1080 IDH1KD tx = qHTS for induction of synthetic lethality in tumor cells producing 2HG: qHTS for the HT-1080-IDH1KD cell line | HT-1080 IDH1 knockdown viability, ATP luminescence, 48 h | Potency, µM (highest dose often 46.1 µM), inactives show at the highest dose activity, negative = toxicity, usual class: cytotoxic | 2% of 360,000 active;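 also: 0% = DMSO wells and -100% = cell-free medium wells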
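Assay cells: HT-1080 with IDH1 knockdown, 750 per well, RPMI/5% FBS. Exposure: 48 h at 37 °C following 2 h pre-incubation. Read: CellTiter-Glo luminescence; fitted concentration-response, curve class assigned.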
KB-3-1 cytotox = qHTS assay for MDR1-selective chemotherapeutics: Primary screen using the parental adenocarcinoma cell KB-3-1; Potency, µM (series often up to 46.1 µM), actives largely listed as cytotoxic; 1.4% of 400,000 active; KB-3-1 viability, CellTiter-Glo ATP luminescence, 72 h; also: % is scaled to controls: 0 for no effect and ±100 for the full control effect; nearly all actives have a fitted effect of over 60% in size
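Luminescent ATP read-out (CellTiter-Glo) measures survival of drug-naive KB-3-1 cells after 72 h compound exposure at 37 °C. Titration series was screened from lowest to highest concentration, with DMSO vehicle plates as background controls.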
* hit, by the source's call; i = inactive; ? = inconclusive; . = no result shown; ! = not active in a repeat; [ ] = remark or other dose. Only some compounds are listed: those with a hit (about 8% of all), similar ones and a draw of the others. Calls follow the shape of the dose curve; as a rule, active = well fitted curve in the direction sought with a large enough effect; inconclusive = small, poorly fitted or top-dose-only effect, or another doubt; inactive = no such curve, though single readings can be large; an effect the other way counts as inactive or inconclusive. Potency is read from the fitted curve at half-maximal effect.

SMILES | KB-V1 MDR tox | MCF10A rerep | HT1080NT lethal | SW480 rereplic | HT1080 IDH1KD tx | KB-3-1 cytotox
COc1ccc(-c2cc(C(=O)N3CCN(c4ccccc4)CC3)c3ccccc3n2)cc1 | 7.31µM* | 13µM* | ? | 1.84µM* | 1.84µM* | ?
CC(C)CNc1nc(N)c([N+](=O)[O-])c(N2CCCCCC2)n1 | 9.2µM* | ? | ? | 16.3% | ? | 18.4µM*
Cc1ccc(CSc2nc3ccccc3cc2C=O)cc1 | ? | 20.6µM* | 5.8µM* | 2.59µM* | 6.51µM* | 8.2µM*
O=C(CCSc1ccc(Cl)c(Cl)c1)NC12CC3CC(CC(C3)C1)C2 | ? | 18.4µM* | -23.1% | ? | -18.4% | ?
CCCCOc1ccc(C2C(C(=O)c3ccc(C)o3)=C(O)C(=O)N2CC2CCCO2)cc1 (stereo not given) | 11.6µM* | -1.7% | -7.8% | ? | -14.5% | ?
O=C(CCCOc1ccc(Cl)cc1Cl)N/N=C/c1ccccc1O | i | ? | ? | ? | ? | i
C=CCn1c(C)c(/C=C/c2cc[n+](C)cc2)c2ccccc21 | i | ? | -7.5% | 14.6µM* | ? | 2.31µM*
CC1(C)Cc2ccccc2-c2nnc(SCC(=O)N3CCN(c4ccccc4)CC3)n21 | 2.31µM* | 28.4% | -30.0% | 5.6% | ? | 11.6µM*
CC(C)C(N)c1csc(NC(=O)Nc2cccc(Cl)c2)n1 (stereo not given) | i | . | 23.1µM* | . | ? | i
COC(=O)c1sccc1S(=O)(=O)N(CC(=O)Nc1ccccc1F)c1ccccc1 | i | . | . | . | . | i
O=C(c1cccc(S(=O)(=O)N2CCCCC2)c1)N1CCCCC1 | 14.6µM* | 8.2% | 5.0% | -2.5% | 5.5% | i
CCOc1ccccc1CN1CCc2nc(Nc3ccc4c(c3)OCCO4)ncc2C1 | i | . | . | . | . | i
CCn1cc(C(=O)N2CCN(c3ccc(F)cc3)CC2)c(=O)c2cc(S(=O)(=O)N3CCOCC3)ccc21 | i | . | . | . | . | i
CC(C)N=C(NS(=O)(=O)c1cccs1)c1ccccc1 | i | 5.4% | -7.3% | -16.0% | 16.1% | i
COc1cccc(CN(Cc2ccco2)C(c2ccc(F)cc2)c2nnnn2C(C)(C)C)c1 (stereo not given) | ? | ? | -1.0% | 4.5% | -8.0% | ?
CCOC(=O)c1cnc2c(Cl)c(Cl)ccc2c1N1CCN(C)CC1 | ? | 17.6% | 14.6µM* | -0.6% | 16.4µM* | i
Cc1cc(C)cc(OC(C)C(=O)Nc2c(C(=O)c3ccccc3)oc3ccccc23)c1 (stereo not given) | i | . | . | . | . | i
COc1ccc(Nc2nnc(SCC(=O)/C=C3/N(C)c4ccccc4C3(C)C)s2)cc1 | 2.59µM* | ? | -14.6% | 0.2% | ? | ?
O=C1/C(=C\c2ccc(Br)o2)SC(=Nc2ccccc2)N1c1ccccc1 | 9.2µM* | 9.2% | 3.8% | 1.4% | -0.2% | i
Cc1ccc(NC(=O)Cn2c(C)cc(C)c(C#N)c2=O)cc1F | i | . | . | . | . | i
COc1ccc2c(C)nc(Nc3nc(C)c(C)c(=O)[nH]3)nc2c1 | 7.31µM* | 17.2% | ? | 19.1% | ? | 3.66µM*
COC(=O)c1nn(-c2ccccc2)c2nnc(Cc3ccc(C)cc3)c(=O)n12 | ? | -11.1% | -3.8% | 0.7% | 11.4% | i
CCCCCCCCCCCCCCCC[n+]1cccc(C(=O)N(CC)CC)c1 | i | ? | ? | 20.6µM* | 20.6µM*! | 13µM*!
COCCOC(=O)c1[nH]c2c(c1C)C(=O)CC(c1ccc(N(C)C)cc1)C2 (stereo not given) | i | 8.3% | 3.7% | -3.3% | 1.4% | i
COc1ccc(-c2ccc3[nH]c4c(c3c2)CCN2C[C@@H]([C@H](C)O)[C@@H](N(C)C(=O)Nc3cc(Cl)cc(Cl)c3)C[C@@H]42)cc1 | ? | . | ? | . | 20.6µM* | i
SMILES | KB-V1 MDR tox | MCF10A rerep | HT1080NT lethal | SW480 rereplic | HT1080 IDH1KD tx | KB-3-1 cytotox
COc1ccc(N(C(=O)c2ccccc2C)S(=O)(=O)c2ccc3c(c2)n(C)c(=O)n3C)cc1 | i | . | . | . | . | i
CN1CCN(c2ccc(-c3cc(NC=O)c4ncc(-c5ccccc5)n4c3)cc2)CC1 | 23.1µM* | . | ? | . | ? | i
O=C(Cc1ccccc1)Nc1scc(-c2ccccc2)c1C(=O)N1CCOCC1 | ? | 15.7% | -5.4% | -2.2%[9.22 µM] | 0.0% | i
Cc1cccc(OCCNC(=O)c2ccc(Cl)c(S(=O)(=O)NCc3cccnc3)c2)c1 | ? | 5.8µM* | ? | ? | ? | 1.46µM*
COc1ccc(-c2c(C)nn3c4c(cnc23)C(=O)CC(c2ccc(C)cc2)C4)cc1 (stereo not given) | i | . | . | . | . | i
CNS(=O)(=O)c1cn(CC(=O)N2CCN(c3ccc(Cl)cc3)CC2)cc1S(=O)(=O)NC | i | . | . | . | . | i
Cc1cc(C)c(NC(=O)COCc2cc(-c3cccs3)on2)c(C)c1 | i | . | . | . | . | i
S=C(Nc1ccccc1Cl)N1CCCC(c2ccccc2)=N1 | ? | 13µM* | -17.0% | ? | -19.9% | i
Cc1cc(C)c2ccc(Cl)cc2n1 | i | 4.4% | 4.7% | -15.7% | 11.4% | i
O=S(Cc1ccc(Br)cc1)Cc1nnc(SCc2ccc(Br)cc2)n1-c1ccccc1 (stereo not given) | 2.91µM* | 23.1µM* | -5.2% | ? | ? | 16.4µM*

Assay outcomes (PubChem BioAssay)
